# Results reported in PubChem BioAssay.
# Where “and” joins values, the source holds several entries; their conditions need not be identical. Identical values can stand only once. For some of these results: Results with a measured potency or affinity are listed apart. Calls of active or inactive are those of the source. Rule as the data show it, unless noted: active = parasite load remaining mostly below about 12% (no sharp cut-off); inactive = mostly above about 10%.
# What was measured:
# [1] = EMT-state selective cytotoxicity in co-culture – imaging, PC-3E GFP, TEM4-18 mCherry, primary screen (AID 1345086;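 active = compounds killing one labelled cell type while sparing the other, by normalised counts and ratio limits, not self-fluorescent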;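 as to all read-outs here: cells exposed to compound for 72 h before imaging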;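 as to red/green cell ratio (normalised): normalised mesenchymal count divided by normalised epithelial count so high means epithelial killing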); conditions: PC-3E GFP / TEM4-18 mCherry co-culture, imaging cell counts, at 1 µM; for red/green cell ratio (normalised): actives lie on both sides, counts scaled to control wells, 1 = unselective
# [2] = viability loss with induced miR-34 in A549 – imaging, A549 dox-inducible miR-34, nuclei and caspase counts, primary screen (AID 1347080;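 active = compounds whose cell count with miR-34 switched on is under 0.7 times the count with it off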); conditions: A549 miR-34 inducible, Hoechst nuclei count, 48 h
# [3] = molecular target: NAD(+) hydrolase SARM1 (Homo sapiens) (UniProt Q6SZW1); assay: blocking NAD cleavage by SARM1 SAM-TIR – cell lysate, NAD-Glo luminescence (AID 1508614;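 active = compound whose remaining NAD level is above about 45 nM, limit read from the data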;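 also: higher remaining NAD means stronger inhibition of SARM1 NADase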); conditions: SAM-TIR HEK293T lysate NADase, at 1 µM, stronger effect = higher value
# [4] = blockers of polyQ-driven CASP3 activation – cell-based (AID 1583); conditions: polyglutamine-induced caspase-3 activation, cell assay; stronger effect = higher value;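 tested at 10 µM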
# [5] = yeast 75Q aggregation reduction – 75Q-TubU reporter (AID 1593); conditions: Yeast 75Q polyglutamine aggregation reporter
# [6] = restoration of touch response, mutant HTT neurons – whole organism, C. elegans mechanosensory neurons, N-terminal huntingtin (AID 1599); conditions: C. elegans polyQ-huntingtin mechanosensory neurons, stronger effect = higher value
# [7] = blockers of cytochrome c efflux from mitochondria – biochemical, purified mitochondria (AID 1603); conditions: stronger effect = lower value;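 also: mouse liver mitochondria challenged with calcium chloride; signal normalized to the plate average as 100%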
# [8] = polyglutamine aggregate formation blockers (AID 1604); conditions: polyglutamine-induced protein aggregation inhibition assay; stronger effect = higher value; tested at 2.5 µM
# [9] = glutamate transport activators, MN-1 cells, MN-1 cell line (AID 1612); conditions: MN-1 motor neuron cells, stronger effect = higher value;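 also: tested at 1 µM final; 0% = mean of DMSO vehicle wells on each plate; positive means more glutamate uptake than control and negative means less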
# [10] = GFP-Q80 aggregate reduction, neuronal-like cells, cell-based, NGF-treated PC12, GFPQ80 (AID 1614); conditions: PC12 NGF-treated GFP-polyQ80 inclusion reduction;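 also: lower means fewer inclusions and 0 means no inclusions at all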
# [11] = 75Q-TubH aggregate inhibition, S. cerevisiae, yeast (AID 1616); conditions: S. cerevisiae 75Q-TubH polyglutamine aggregation suppression; stronger effect = higher value
# [12] = P. berghei load reduction in hepatocytes – cell-based, HepG2, luciferase luminescence, HepG2 viability, primary screen (AID 624349);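 also: 100% = mean of DMSO negative control wells on the same plate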; conditions: P. berghei liver stage in HepG2, luciferase luminescence, concentration not given here; parasite load remaining: stronger effect = lower value; viability: measured here: HepG2 viability without parasites
# [13] = molecular target: Mitogen-activated protein kinase 7 (Homo sapiens) (UniProt Q13164); assay: Gal4-ERK5 driven luciferase induction – cell-based, HTS, primary screen (AID 1508626;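 active = luciferase signal above three times the same-plate solvent-only control wells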;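 also: luciferase driven by Gal4-ERK5 fusion binding five Gal4 sites before minimal TATA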); conditions: HeLa Gal4-ERK5 transactivation, 18 h, at 5 µM, stronger effect = higher value
# [14] = compounds altering viability of human ES cells (AID 493140; call rule not given here;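 also: cells exposed to compounds for four days before counting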); conditions: human embryonic stem cell survival screen; stronger effect = higher value
# [15] = measured here: epithelial PC-3E GFP cell survival
# [16] = measured here: mesenchymal TEM4-18 mCherry cell survival
# [17] = stronger effect = lower value, cell number ratio, induced over uninduced
# [18] = measured here: relative caspase fold change +Dox/-Dox
# [19] = measured here: total cells with miR-34 induction, stronger effect = lower value
# [20] = measured here: total cells without miR-34 induction
# NAD(+) hydrolase SARM1 (Homo sapiens), sequence (Q6SZW1 whole entry, looked up): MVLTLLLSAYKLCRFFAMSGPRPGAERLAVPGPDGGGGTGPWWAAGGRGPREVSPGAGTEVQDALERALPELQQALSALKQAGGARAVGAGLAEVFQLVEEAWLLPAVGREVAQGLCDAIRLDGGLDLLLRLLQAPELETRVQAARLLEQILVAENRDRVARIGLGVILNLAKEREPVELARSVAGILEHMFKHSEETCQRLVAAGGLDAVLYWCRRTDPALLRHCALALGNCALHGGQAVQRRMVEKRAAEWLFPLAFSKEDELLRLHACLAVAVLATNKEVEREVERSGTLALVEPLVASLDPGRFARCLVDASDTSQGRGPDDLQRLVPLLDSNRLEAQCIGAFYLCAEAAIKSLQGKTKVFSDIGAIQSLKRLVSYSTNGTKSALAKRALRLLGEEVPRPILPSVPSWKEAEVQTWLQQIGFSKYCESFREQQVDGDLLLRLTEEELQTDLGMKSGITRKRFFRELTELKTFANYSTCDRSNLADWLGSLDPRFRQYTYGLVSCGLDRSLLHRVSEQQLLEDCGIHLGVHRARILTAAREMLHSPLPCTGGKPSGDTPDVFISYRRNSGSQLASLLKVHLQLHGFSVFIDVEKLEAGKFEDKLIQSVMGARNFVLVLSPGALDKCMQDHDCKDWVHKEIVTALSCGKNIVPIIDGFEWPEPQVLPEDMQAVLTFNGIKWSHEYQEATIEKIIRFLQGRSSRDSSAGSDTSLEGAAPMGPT
# Mitogen-activated protein kinase 7 (Homo sapiens), sequence (Q13164 whole entry, looked up, the tested form may be a part): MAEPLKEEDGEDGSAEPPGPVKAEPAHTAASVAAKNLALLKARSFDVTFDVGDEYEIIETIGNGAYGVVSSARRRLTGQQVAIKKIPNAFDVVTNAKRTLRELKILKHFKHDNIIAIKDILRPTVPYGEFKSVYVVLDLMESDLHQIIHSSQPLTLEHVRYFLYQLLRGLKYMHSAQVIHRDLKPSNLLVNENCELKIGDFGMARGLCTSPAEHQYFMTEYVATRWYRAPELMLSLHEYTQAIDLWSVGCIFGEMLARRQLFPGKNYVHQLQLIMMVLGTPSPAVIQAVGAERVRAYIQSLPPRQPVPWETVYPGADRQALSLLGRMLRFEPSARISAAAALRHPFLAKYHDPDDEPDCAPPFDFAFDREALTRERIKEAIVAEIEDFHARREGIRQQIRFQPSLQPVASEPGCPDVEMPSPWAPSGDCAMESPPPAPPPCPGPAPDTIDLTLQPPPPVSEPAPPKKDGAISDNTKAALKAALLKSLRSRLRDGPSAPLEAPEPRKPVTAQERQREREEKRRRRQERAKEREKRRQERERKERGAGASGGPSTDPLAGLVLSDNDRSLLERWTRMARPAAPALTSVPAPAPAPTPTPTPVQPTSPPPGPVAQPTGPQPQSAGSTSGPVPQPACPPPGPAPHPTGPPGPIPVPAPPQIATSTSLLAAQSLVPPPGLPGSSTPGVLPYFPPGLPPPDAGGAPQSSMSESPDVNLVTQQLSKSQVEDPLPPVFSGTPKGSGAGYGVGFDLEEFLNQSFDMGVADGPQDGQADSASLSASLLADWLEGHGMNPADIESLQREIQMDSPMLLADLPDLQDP
SMILES,red/green cell ratio (normalised) [1],"normalised cell number [1, 15]","normalised cell number [1, 16]","fold change [2, 17]","fold change [2, 18]","cell count [2, 19]","cell count [2, 20]",remaining NAD [3],inhibition [4],score [5],rescue above control [6],cytochrome c release ratio [7],inhibition of aggregation [8],glutamate uptake change [9],inclusion score [10],aggregation suppression score [11],parasite load remaining [12],viability [12],luciferase signal [13],survival [14]
Oc1ccc2ccccc2c1,0.96 (inactive),0.82,0.79,0.874 (inactive),1.01,7170,8200,10 nM (inactive),–,–,–,–,–,–,–,–,–,–,–,–
O=c1[nH]c(=O)n(C2C[C@@H](O)[C@@H](CO)O2)cc1F (some centres undefined),0.79 (inactive),0.79,0.62,1.13 (inactive),1.5,4220,3730,–,-9.47%,1.23,-12.2,0.97,28.2%,1.59%,2,1.24,79.5% (inactive) and 36% (inactive),108%,–,–
CC(C)[C@H](N)C(=O)OCC(CO)OCn1cnc2c(=O)[nH]c(N)nc21 (some centres undefined),0.79 (inactive),1.28,1.01,0.935 (inactive),0.843,8710,9320,10 nM (inactive),–,–,–,–,–,–,–,–,–,–,–,–
O=C(O)CC(O)(CC(=O)O)C(=O)O,1 (inactive),1.06,1.06,0.829 (inactive),6.46,11100,13400,10 nM (inactive),–,–,–,–,–,–,–,–,61.3% (inactive),186%,52 AU (inactive),–
Cc1ccc(S(=O)(=O)NCl)cc1,0.85 (inactive),0.97,0.83,0.925 (inactive),0.99,8910,9630,10 nM (inactive),–,–,–,–,–,–,–,–,–,–,–,–
O=C1c2ccccc2C(=O)C1c1ccc(Cl)cc1,0.87 (inactive),1.18,1.03,0.921 (inactive),1.21,7610,8270,10 nM (inactive),–,–,–,–,–,–,–,–,–,–,–,–
COc1cc(/C=C/C(=O)N2CCC=CC2=O)cc(OC)c1OC,1.8 (active),0.39,0.7,0.965 (inactive),1.26,3400,3530,–,–,–,–,–,–,–,–,–,-9.42% (inactive) and 36.9% (inactive),36.5% and 76.3%,460 AU (active),0.417 (inactive)
COc1ccc(C[C@H](N)C(=O)N[C@@H]2[C@@H](CO)OC(n3cnc4c(N(C)C)ncnc43)[C@@H]2O)cc1 (some centres undefined),1 (inactive),0.94,0.94,1.05 (inactive),1.45,385,366,–,52.2%,1.68,-10.3,1.17,54%,15.3%,–,1.32,54.7% (inactive) and 3.3% (inactive),40.9% and 70.7%,–,–
O=C1O[C@@H](CO)[C@H](O)[C@@H](O)[C@@H]1O,1.05 (inactive),0.98,1.02,0.946 (inactive),2.61,12000,12600,–,-15.4%,1.29,7.61,0.98,50.7%,-5.06%,2,1.09,176% (inactive) and 30.6% (inactive),83.8% and 96.7%,–,–
Nc1ccc(S(=O)(=O)[O-])cc1.Nc1ccc(S(=O)(=O)[O-])cc1.[Zn+2],0.95 (inactive),1.26,1.2,0.91 (inactive),2.98,11500,12600,–,–,–,–,–,–,–,–,–,34.7% (inactive),93.6%,56 AU (inactive),–
CC(C)CC1C(=O)N2CCC[C@H]2C2(O)O[C@](NC(=O)C3C=C4c5cccc6[nH]c(Br)c(c56)C[C@H]4N(C)C3)(C(C)C)C(=O)N12 (some centres undefined),1.32 (inactive),0.91,1.21,0.852 (inactive),1.96,9430,11100,–,2.51%,1.5,6.29,4.55,72.4%,-22%,2.5,1.46,49.3% (inactive) and 20% (inactive),70.8% and 87%,–,–
C[N+](C)(C)C[C@H](O)CC(=O)[O-],1.04 (inactive),0.94,0.98,0.867 (inactive),4.08,11500,13200,10 nM (inactive),–,–,–,–,–,–,–,–,53.1% (inactive),99.7%,32 AU (inactive),–
C=CCCCCCCCCC(=O)[O-].C=CCCCCCCCCC(=O)[O-].[Zn+2],1.08 (inactive),0.98,1.05,0.86 (inactive),4.55,11700,13600,10 nM (inactive),–,–,–,–,–,–,–,–,88.8% (inactive),94.5%,48 AU (inactive),–
CC1(C)O[C@@H]2CC3C4C[C@H](F)C5=CC(=O)C=CC5(C)C4C(O)CC3(C)[C@]2(C(=O)CO)O1 (some centres undefined),1.23 (inactive),1.12,1.38,0.878 (inactive),1.79,7120,8110,–,7.08%,1.24,14.2,1.01,73%,41.4%,2,0.735,131% (inactive) and 75.5% (inactive),60.7% and 91.7%,–,–
OCc1ccccc1,0.94 (inactive),1.12,1.05,0.891 (inactive),0.934,8280,9290,10 nM (inactive),–,–,–,–,–,–,–,–,–,–,–,–
C[C@@H]1CC2C3C[C@H](F)C4=CC(=O)C=C[C@]4(C)[C@@]3(F)[C@@H](O)C[C@]2(C)[C@@]1(O)C(=O)COC(=O)C(C)(C)C (some centres undefined),1.34 (inactive),1,1.35,0.838 (inactive),1.19,6940,8290,–,-23.2%,1.34,16,0.82,39.8%,27.8%,2,1.12,119% (inactive) and 74% (inactive),76.5% and 90.1%,20 AU (inactive),–
CC(C)[C@@H]1CC[C@@H](C)C[C@H]1O,0.86 (inactive),0.91,0.79,0.95 (inactive),2.52,12500,13100,10 nM (inactive),18.8%,1.2,5.72,0.66,80.3%,2.2%,1,1.36,176% (inactive) and 64.4% (inactive),87.7% and 95.6%,44 AU (inactive),–
CC(=O)Oc1c(C)cccc1C(=O)O,0.87 (inactive),1.16,1,0.895 (inactive),0.783,8780,9810,10 nM (inactive),–,–,–,–,–,–,–,–,–,–,56 AU (inactive),–
C[C@@H]1O[C@@H](OC[C@H]2OC(Oc3c(-c4ccc(O)c(O)c4)oc4cc(O)cc(O)c4c3=O)[C@H](O)[C@@H](O)[C@@H]2O)[C@H](O)[C@H](O)[C@H]1O (some centres undefined),1.05 (inactive),0.95,0.99,0.911 (inactive),2.84,11500,12600,–,–,–,–,–,–,–,–,–,80% (inactive),104%,56 AU (inactive),–
OC[C@H]1O[C@H](O[C@]2(CCl)O[C@H](CCl)[C@@H](O)[C@@H]2O)[C@H](O)[C@@H](O)[C@H]1Cl,0.96 (inactive),1.1,1.05,0.909 (inactive),4.93,12300,13500,10 nM (inactive),–,–,–,–,–,–,–,–,60.8% (inactive),98.6%,68 AU (inactive),–
C[N+]1(C)C2CC[C@H]1CC(OC(=O)C(O)c1ccccc1)C2 (some centres undefined),0.83 (inactive),1.16,0.97,0.874 (inactive),1.28,10300,11800,–,5.29%,1.53,12.1,0.9,65.1%,-16.5%,2,1.36,95.8% (inactive) and 69.2% (inactive),75.7% and 100%,–,–
Cc1c(C)c2c(c(C)c1O)CCC(C)(CCCC(C)CCCC(C)CCCC(C)C)O2 (centres undefined),1.01 (inactive),0.82,0.83,0.899 (inactive),1.09,10700,11900,–,25.1%,-0.94,-0.91,1.24,78.9%,-4.89%,2,0.219,67.5% (inactive),90.7%,44 AU (inactive),–
C[C@]12C=CC(=O)C=C1CCC1C2[C@@H](O)C[C@@]2(C)C1CC[C@]2(O)C(=O)CO (some centres undefined),1.37 (inactive),1.03,1.41,0.848 (inactive),2.13,6630,7820,–,12%,1.21,1.9,1.29,70.5%,9.97%,2,1.27,115% (inactive) and 54.5% (inactive),73.3% and 82.9%,–,–
CCOC(=O)COc1ccc2c(=O)cc(-c3ccccc3)oc2c1,0.96 (inactive),0.88,0.85,0.922 (inactive),0.974,8170,8860,10 nM (inactive),–,–,–,–,–,–,–,–,–,–,–,–
CC(=O)NS(=O)(=O)c1ccc(NC(=O)c2ccccc2C(=O)O)cc1,0.81 (inactive),1.22,0.99,0.886 (inactive),0.953,8920,10100,10 nM (inactive),–,–,–,–,–,–,–,–,–,–,100 AU (inactive),–
CN(C)[C@@H]1C(=O)C(C(=O)NCN2CCCC2)=C(O)[C@@]2(O)C(=O)C3=C(O)c4c(O)cccc4[C@@](C)(O)[C@H]3C[C@@H]12,0.9 (inactive),1.09,0.97,0.855 (inactive),4.3,11700,13600,10 nM (inactive),–,–,–,–,–,–,–,–,26.9% (inactive),99.8%,112 AU (inactive),–
FC(F)(F)COCC(F)(F)F,0.7 (inactive),1.25,0.88,0.879 (inactive),0.825,10400,11900,10 nM (inactive),–,–,–,–,–,–,–,–,45.8% (inactive),107%,60 AU (inactive),–
CCOC(=O)Nc1nc2ccccc2[nH]1,1.08 (inactive),0.9,0.97,0.84 (inactive),2.72,8540,10200,10 nM (inactive),–,–,–,–,–,–,–,–,62.9% (inactive),103%,88 AU (inactive),–
CO/N=C(/C(=O)N[C@@H]1C(=O)N2C(C(=O)O)=C(COC(C)=O)CS[C@H]12)c1csc(N)n1,1.18 (inactive),1.15,1.35,0.913 (inactive),1.26,11200,12300,–,6.49%,1.38,2.83,1.43,86.2%,-17.6%,2,1.39,84.7% (inactive) and 61.2% (inactive),73.5% and 100%,–,–
